CBX7 inh – blocks human CBX7 binding to H3K27me3 peptide; O95931; AlphaScreen His6-CBX7 / biotin-H3K27me3 peptide binding; stronger effect = lower value; normalised signal (fraction of DMSO) (concentration not given with the values); 66,000 compounds, 1.1% hits; in the data active = normalised signal below about 0.5
Target sequence (O95931 whole entry, looked up): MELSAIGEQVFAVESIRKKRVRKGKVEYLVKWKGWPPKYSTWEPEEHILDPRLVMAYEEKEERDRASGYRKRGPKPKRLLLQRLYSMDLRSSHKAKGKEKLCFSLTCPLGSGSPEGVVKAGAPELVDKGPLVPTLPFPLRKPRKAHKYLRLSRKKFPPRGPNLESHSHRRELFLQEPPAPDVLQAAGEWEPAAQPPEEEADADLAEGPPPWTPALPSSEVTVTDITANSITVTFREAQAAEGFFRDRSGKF
Numbers stand for hits; 0 = inactive. The full list was thinned out, with hits kept by preference.

SMILES	CBX7 inh
Cc1ccc2nc(-c3ccccn3)c(Nc3ccc4c(c3)OCO4)n2c1	0.03
Brc1ccc(-n2cnnn2)c2ncccc12	0
CCc1cccc(NC(=O)C2CCN(S(=O)(=O)c3cccc4nsnc34)CC2)c1	0
O=C(CN1C(=O)COc2ccc(Cl)cc21)NCc1ccc(F)cc1	0.42
O=C(CN1C(=O)CSc2ccc(S(=O)(=O)N3CCCC3)cc21)N1CCCC1	0
CCc1nnc(NC(=O)c2ccc(S(=O)(=O)N3CCCCC3C)cc2)o1 (stereo not given)	0
Cc1nnc(Nc2cccc(O)c2)c2ccccc12	0
Cc1onc(-c2ccccc2Cl)c1C(=O)Nc1n[nH]c(=S)s1	0
CCCCc1ccc(NC(=O)CSc2nnc(CNC(=O)c3ccccc3F)o2)cc1	0
CCCCOc1ccc(C2C(N3C(=O)c4ccccc4C3=O)C(=O)N2c2cc(C)cc(C)c2)cc1 (stereo not given)	0
CCn1c(SCC(=O)Nc2cccc(F)c2)nnc1-c1c[nH]c2ccccc12	0
CCOC(=O)CNS(=O)(=O)c1ccc2[nH]cc(C(=O)O)c(=O)c2c1	0
COc1ccc(-n2c(Cc3cc(=O)[nH]c(=O)[nH]3)nnc2SCC(=O)Nc2ccccc2F)cc1	0
Cc1nnc(NC(=O)c2ccc(S(=O)(=O)N3CC(C)CC(C)C3)cc2)o1 (stereo not given)	0.387
c1cnc(Nc2nc(-c3ccncc3)cs2)nc1	0
CCCn1c(=O)c(C(=O)NC(C)c2ccccc2)c(O)c2ccccc21 (stereo not given)	0.28
Cc1cc(C)c(Cc2c(C)nc3c(C(=O)NCCCN4CCOCC4)cnn3c2C)c(C)c1	0
COc1ccc(-n2nc3c(c2NC(=O)c2ccc(Cl)cc2)CSC3)cc1	0
Cc1cccc(Cn2c(C3CC(=O)N(Cc4ccccc4)C3)nc3ccccc32)c1 (stereo not given)	0
CCc1nnc(NC(=O)c2ccc(S(=O)(=O)N3CC(C)OC(C)C3)cc2)o1 (stereo not given)	0
O=C(CCCN1C(=O)CSc2ncccc21)NC1CCCCCC1	0
CCOc1ccccc1NC(=O)CSc1nccn1-c1cccc(OC)c1	0.48
CCC(C(=O)NCCN1CCN(CC)CC1)n1ncc2ccccc21 (stereo not given)	0
CCN(CC)S(=O)(=O)c1ccc2oc(C(=O)Nc3ccc(C)cc3C)c(C)c2c1	0
CC(=O)N1CCc2cc(S(=O)(=O)NC(C(=O)N3CC(C)CC(C)C3)C(C)C)ccc21 (stereo not given)	0
SMILES	CBX7 inh
O=C(Nc1ccccc1-c1nc2ccccc2s1)c1ccc(N2C(=O)CCC2=O)cc1	0
COc1cccc(-c2nnc(NC(=O)c3ccc(S(=O)(=O)N(C)Cc4ccccc4)cc3)o2)c1	0.1
Cc1ccc(C(=O)Nc2ccc(-c3nc4cc(Cl)ccc4o3)cc2)cc1	0
C=CCN(CC=C)S(=O)(=O)c1ccc(C(=O)Nc2nnc(-c3ccc(Cl)s3)o2)cc1	0.366
CCOc1ccc(-c2nnc(Nc3cccc(O)c3)c3ccccc23)cc1	0.49
C=CCc1ccccc1OCC(O)CN1CCN(c2ccccc2)CC1 (stereo not given)	0
O=C(O)c1ccc2c(c1)NC(=O)C(N1CCN(c3ccc(Cl)cc3)CC1)S2 (stereo not given)	0
CN(C)S(=O)(=O)c1ccc(C(=O)Nc2nnc(-c3ccc(Cl)s3)o2)cc1	0.221
Cc1cc(F)c(F)cc1C(=O)N1CCCCCC1	0
CCOC(=O)c1cnc2ccc(Br)cc2c1Nc1ccc2c(c1)OCCO2	0
Cc1nc2ccc(S(=O)(=O)NC(C(=O)N3CCN(c4ccc(F)cc4)CC3)C(C)C)cc2s1 (stereo not given)	0
COc1ccc(-c2nc(-c3ccccc3F)[nH]c2-c2ccc(OC)cc2)cc1	0.466
Cc1nc(Oc2ccc(Cc3ccccc3)cc2)c2c3c(sc2n1)CCCC3	0
CC(C)(C)C(C(Oc1ccc(Cl)cc1)n1cncn1)n1nnnc1C(c1ccc(Cl)cc1Cl)N1CCCCC1 (stereo not given)	0
O=C(CCc1cn(Cc2ccccc2)c2ccccc12)NCc1ccccc1Cl	0.49
CCCc1ccc(OCC(O)CN2CCN(c3ccc(OC)cc3)CC2)cc1 (stereo not given)	0
O=C1CN(C(=O)CCC2CCCC2)C(c2ccccc2)c2cc(Cl)ccc2N1 (stereo not given)	0
Cc1ccc(C(=O)Nc2ccccc2C(=O)N2CCC(Cc3ccccc3)CC2)cc1	0
COc1ccc(C(=O)Nc2ccc3nc(N4CCOCC4)cc(C)c3c2)cc1OC	0
COc1cccc(NC(=O)c2ccc(CNc3c(N4CCC(C)CC4)c(=O)c3=O)cc2)c1	0
COC(=O)c1cn(-c2ccccc2)nc1-c1ccc(OC)cc1	0
COc1ccc(-c2nn(C)c3sc(C(=O)NC4CCCCC4)cc23)cc1OC	0
CC(NS(=O)(=O)c1ccc(F)cc1)C(c1cccs1)N1CCN(c2ccccc2)CC1 (stereo not given)	0
Cc1ccc(NC(=O)Cn2cnc3sc(C)c(C)c3c2=O)c(Br)c1	0
O=C(CSc1nccn1-c1ccc(Cl)cc1)Nc1cccc(F)c1	0
SMILES	CBX7 inh
Cc1nc(SCC(=O)c2ccc3c(c2)OCCO3)c2cc(-c3ccccc3)sc2n1	0
Oc1ccc(-c2nc(-c3ccccc3)c(-c3ccc(Oc4ccccc4)cc3)[nH]2)cc1O	0.446
O=C(CC1C(=O)N(c2ccccc2)C(=O)N1Cc1cccs1)Nc1ccc(Cl)cc1 (stereo not given)	0
Nc1c2c(nc3sc4c(c13)CCCCC4)CCCCC2	0
Cn1cc(CC(=O)NCCCN2CCCC2)c2ccccc21	0
CCC1CCCCN1S(=O)(=O)c1ccc(C(=O)Nc2nnc(-c3cccc(OC)c3)o2)cc1 (stereo not given)	0
CC(=O)NCCNC(=O)CCCCCn1c(=O)[nH]c2ccsc2c1=O	0
COCc1nnc(NC(=O)c2ccc(S(=O)(=O)N3CCCC(C)C3)cc2)o1 (stereo not given)	0
Cc1noc(/C=C/c2cccs2)c1S(=O)(=O)N1CCC(C(=O)N2CCc3ccccc32)CC1	0
Cc1ccccc1Nc1c(-c2ccc(Cl)cc2)nc2cccc(C)n12	0
CCOc1ccc(OCC)c(NC(=O)c2cc3sccc3n2Cc2ccc(F)cc2)c1	0
COc1ccc(N2CCN(C(c3cccs3)C(C)NS(=O)(=O)c3ccccc3)CC2)cc1 (stereo not given)	0.48
O=C(c1ccc(NC2=NC3CS(=O)(=O)CC3S2)cc1)N1CCN(c2ccc(Cl)cc2)CC1 (stereo not given)	0
COc1ccccc1OCc1nc(C#N)c(N(C)C)o1	0
Cc1cccc(CCNC(=O)c2cc3c(s2)-c2ccccc2OC3)c1	0
Cc1ccc(C)c(CSc2nc3ccc(C)cc3[nH]2)c1	0
COc1ccc(-c2nnc(NC(=O)c3ccc(S(=O)(=O)N4CCCC4)cc3)o2)c(OC)c1	0
CCc1cc(-c2[nH]ncc2-c2ccc(F)cc2)c(O)cc1OC	0
CCCCOc1cccc(C(=O)Nc2c(C(=O)c3ccc(Cl)cc3)oc3ccccc23)c1	0
O=C(CN1CCN(c2ccccc2)CC1)Nc1c2c(nc3c1CCC3)CCCC2	0
CCOC(=O)CNc1c(-c2ccc(Cl)cc2)nc2c(C#N)c[nH]n12	0
CCOC(=O)c1cnc2ccc(OCC)cc2c1N1CCN(c2ccccc2OC)CC1	0.462
COc1ccccc1-c1nnc(NC(=O)c2ccc(S(=O)(=O)N3CCOCC3)cc2)o1	0
Cc1cccc(C)c1Nc1c(-c2ccccn2)nc2ccc(Br)cn12	0.44
CC1CN(S(=O)(=O)c2ccc(C(=O)Nc3nnc(-c4ccc(F)cc4)o3)cc2)CC(C)O1 (stereo not given)	0.0116
Cc1ccc(-c2nc3ncccn3c2Nc2c(C)cccc2C)cc1	0
Cc1nc2c(c(C)nn2-c2ccccc2)c(C)c1CCC(=O)Nc1ccc2c(c1)OCO2	0
COc1ccc(-c2nnc(SCC(=O)NC3CC3)n2-c2ccccc2)cc1	0
